From PubChem BioAssay AID615 (Sanford-Burnham Center for Chemical Genomics, 2007)
Out of some 21,000 compounds screened, fewer than 10 were called active.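 The calls were made as follows: active = inhibition above 50% at the 20 µM single-dose screen; inactive = the rest.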 Not all results are given here.

biological target: Alkaline phosphatase, tissue-nonspecific isozyme (Homo sapiens) (UniProt P05186); assay: human TNAP enzyme inhibitors, primary screen, biochemical, colorimetric, p-nitrophenol readout (AID 615); conditions: purified TNAP, pNPP hydrolysis, absorbance 405 nm; at 20 µM; active compounds read high;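 also: 0% = DMSO only wells and 100% = 1 mM levamisole wells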
Sequence (P05186 whole entry, looked up): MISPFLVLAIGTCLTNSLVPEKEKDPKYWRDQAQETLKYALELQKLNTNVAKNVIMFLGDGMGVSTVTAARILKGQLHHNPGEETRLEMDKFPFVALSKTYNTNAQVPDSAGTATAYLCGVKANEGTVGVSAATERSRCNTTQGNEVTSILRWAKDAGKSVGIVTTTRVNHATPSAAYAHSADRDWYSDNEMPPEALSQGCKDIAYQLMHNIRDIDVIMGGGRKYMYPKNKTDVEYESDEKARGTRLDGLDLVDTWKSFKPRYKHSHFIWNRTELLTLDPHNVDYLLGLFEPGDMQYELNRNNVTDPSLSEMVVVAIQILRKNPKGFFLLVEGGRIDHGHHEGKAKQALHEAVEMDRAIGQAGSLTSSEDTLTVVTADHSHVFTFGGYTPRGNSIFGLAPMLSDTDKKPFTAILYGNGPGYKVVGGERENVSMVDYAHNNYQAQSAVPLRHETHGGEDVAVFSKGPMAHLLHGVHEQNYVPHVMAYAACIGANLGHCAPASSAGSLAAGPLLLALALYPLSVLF

inhibition, inactive:
CC(C)C[C@H](NC(=O)NCCc1ccc(Cl)cc1)C(=O)O 2.2%
Cc1cc(C)c2nc(SCCC#N)nc(C)c2c1 -0.5%
CCCCn1nnnc1NCc1cc(OC)c(OC)c(OC)c1 -0.6%
C=CCn1c(COc2ccccc2)nnc1SCC(=O)NCC(=O)OCC -6.9%
CC(=O)Cc1nsc(NC(=O)c2ccc(COc3ccc(C)cc3)o2)n1 1.5%
Cc1cc(NC(=O)c2cnn3cccnc23)n(-c2ccccc2)n1 3.9%
Cc1ccc(S(=O)(=O)N2CCC(C(=O)N[C@@H](C)C(=O)NCCc3ccccc3)CC2)cc1 -7.1%
CCC(CC)C(=O)Nc1cc(C(=O)OC)cc(C(=O)OC)c1 4.4%
CC(=O)N1CCN(CCN=CC2=C(O)CC(C)(C)CC2=O)CC1 5.5%
Cc1ccc2c(C(=O)CN3CCCC3)c(C)[nH]c2c1 -14.5%
O=C(O)CN(Cc1ccco1)S(=O)(=O)c1ccc(F)cc1 0.4%
COc1ccc(NC2CC(=O)N(C)C2=O)cc1 (centres undefined) 3.1%
Cc1occc1C(=O)Nc1cccc(Cn2cccn2)c1 -2.4%
CC(=O)OCc1cc(=O)n(C)c(=O)n1C 1.6%
Nc1nnnn1/N=C/c1cccs1 0%
CC(C)c1nc(-c2ccccn2)no1 2.2%
CSCCC(NC(=O)c1ccc(=O)n(C)n1)c1nc2ccccc2[nH]1 (centres undefined) -0.4%
CCc1ccccc1N(CC(=O)N1CCN(c2ccccc2F)CC1)S(C)(=O)=O 3.4%
Cc1cccc(N(CC(O)CN(C)C)S(=O)(=O)c2ccccc2)c1 (centres undefined) 6%
CC(=O)Nc1nc(C)c(Cc2ccccc2)c(=O)[nH]1 0%
CC(C)C(c1nnnn1C1CCCC1)N1CCN(c2ccccc2F)CC1 (centres undefined) 4.1%
O=C(NC(c1ccccc1)c1ccccc1)N1CCN(CCO)CC1 5.5%
c1ccc(-n2ncc(-c3nn[nH]n3)n2)cc1 1.2%
COc1ccc(C2/C(=C(/O)c3ccc(OC(C)C)cc3)C(=O)C(=O)N2CCCN2CCOCC2)cc1 (centres undefined) 2.6%
CCCOc1ccc(CN(CCO)CCO)cc1C(=O)OC 8.5%
CCC(=O)Nc1cccc(NC(=O)CSc2nnnn2C2CCCC2)c1 4.5%
CCOC(=O)N1CCN(Cc2oc(CO)cc(=O)c2O)CC1 4.3%
Cc1ccc(-n2c(Cc3cccs3)nnc2SCC(=O)OC(C)C)cc1 -1%
CCc1nnc(NC(=O)CSc2nnc(-c3ccncc3)n2Cc2ccccc2)s1 5.3%
